The whole screen tested about 360,000 compounds, of which about 160 (0.044%) were called active. What follows is part of a selection rich in actives, with near analogues and random picks from the rest. Values without a mark were called inactive. No stated cut-off is given here; in the data, active means survival enhancement above about 18%; inactive means the rest.
test: compounds raising survival of dissociated human iPSCs – cell-based, ATPlite luminescence, primary screen (AID 602274); details: hiPSC single-cell survival, at 20 µM, stronger effect = higher value, 100% = ROCK inhibitor wells, 0% = DMSO;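 further: cells exposed to compounds for 16 hours before the ATP read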

Row | SMILES | survival enhancement
1 | Cc1nc2ccccc2nc(=O)c1NNc1ccc([N+](=O)[O-])cc1 | -1.5%
2 | CCc1c(C)sc(NC(=O)c2cccs2)c1C(N)=O | -1.4%
3 | O=C(Nc1ccccc1N1CCCC1)c1ccc(F)c(S(=O)(=O)N2CCOCC2)c1 | -0.3%
4 | COC(=O)C1NN=C(C(=O)c2ccc(Br)cc2)C1c1cccc(Br)c1 (stereo unspecified) | 2.6%
5 | CCCCN(CCCC)C(=O)CCS(=O)(=O)c1ccc2c(c1)n(C)c(=O)c(=O)n2C | 2.7%
6 | Cc1cc(=O)n2nc(N3CCCC(C(=O)NCCC4=CCCCC4)C3)sc2n1 (stereo unspecified) | 1.7%
7 | CCN(CC(=O)Nc1ccc(Cl)c(S(=O)(=O)N(C)C)c1)Cc1nc2ccccc2c(=O)[nH]1 | -0.1%
8 | CC(C)CC(CC(C)C)=NNC(=O)c1ccc(CSc2nncn2C)cc1 | 2.3%
9 | COc1ccccc1CCNC(=O)c1cnccn1 | 0.7%
10 | CCC1CCCCN1CCNS(=O)(=O)c1ccc2c(c1)CCN2C(C)=O (stereo unspecified) | -1.5%
11 | COc1ccc2c(c1)cc1n2CCN=C1NN | 3%
12 | O=C(COC(=O)C1(c2ccc(F)cc2)CCCC1)N1CCNC1=O | 0.5%
13 | C=CCSc1nc(Cc2ccc(Cl)cc2)nc2ccccc12 | -1.7%
14 | COCc1cc(C)nc2sc3c(=O)n(-c4cccc5ccccc45)nnc3c12 | 4.5%
15 | CCc1nc2ccccc2n(CCOCCOCCn2c(=O)c(CC)nc3ccccc32)c1=O | 2.6%
16 | COC(=O)C1=C(C)N(C)C(C)=C(C(=O)OC)C1c1cccc(Br)c1 | 19.8% (active)
17 | COc1ccc(NC(=O)CC2C(=O)NC3CCCCC3N2C(=O)c2ccc(F)cc2)cc1 (stereo unspecified) | -0.2%
18 | CC1(C)CC(N(Cc2ccccc2)C(=O)Cc2ccccc2)CCO1 (stereo unspecified) | -0.5%
19 | COC(=O)CCSc1cc([N+](=O)[O-])cc2c1c(C1OCCS1)nn2-c1ccccc1 (stereo unspecified) | 19.1% (active)
20 | O=C(Nc1ccc(OC(F)(F)F)cc1)c1ccc2c(c1)no[n+]2[O-] | -0.6%
21 | COc1ccc(N2C(=O)/C(=C\c3ccco3)N=C2SCC(N)=O)cc1Cl | -1.3%
22 | O=C(Nc1ccncc1)c1ccccc1[N+](=O)[O-] | 28.4% (active)
23 | C=CCOc1ccc(C2/C(=C(\O)c3c(C)[nH]c(C(=O)OC)c3C)C(=O)C(=O)N2CCN(C)C)cc1 (stereo unspecified) | 3.5%
24 | O=C(Nc1nc(-c2ccncc2)cs1)C1COc2ccccc2O1 (stereo unspecified) | 103% (active)
25 | CCN(CC)S(=O)(=O)c1ccc(N2CCCC2)c(NS(=O)(=O)c2cccs2)c1 | 0.5%
26 | CCOC(=O)C1=CCC2C(=O)N(Cc3ccccc3)C(=O)C12 (stereo unspecified) | -0.2%

From PubChem BioAssay AID602274 (Sanford-Burnham Center for Chemical Genomics, 2012)
